Source: PubChem BioAssay (several laboratories)
Compounds with a hit are over-represented: about 1.4% of the library has one in this group of screens.
beta cell repl – inducers of MIN6 beta-cell proliferation, primary screen, ATP luminescence, uHTS; proliferation, % at 10 µM; MIN6 cells proliferation, ATPlite luminescence, 48 h; cells starved in 0.2% serum; 100% = growth in 10% serum; 330,000 compounds, 0.29% hits;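 active means compounds whose signal lies at least 3.5 SD above the mean of all wells on their plate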;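 further: 0% = DMSO-treated cells in low-serum medium and 100% = 10% serum control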
MOR-DOR inv ag-1 – inverse agonists of MOR-DOR heterodimerization, primary screen, cell-based, luminescence. AID 504357, 2011. inhibition, % at 9.3 µM. 340,000 compounds, 0.21% hits. cell-based MOR-DOR heterodimer luminescence, inverse agonism. Mu-type opioid receptor (Homo sapiens) + Delta-type opioid receptor (Homo sapiens), …; in the data active means inhibition above about 22%, passing the limit was not always enough;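 further: 0% = cells with DMSO and 100% = wells without cells with DMSO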
Target sequence (P35372 whole entry, looked up): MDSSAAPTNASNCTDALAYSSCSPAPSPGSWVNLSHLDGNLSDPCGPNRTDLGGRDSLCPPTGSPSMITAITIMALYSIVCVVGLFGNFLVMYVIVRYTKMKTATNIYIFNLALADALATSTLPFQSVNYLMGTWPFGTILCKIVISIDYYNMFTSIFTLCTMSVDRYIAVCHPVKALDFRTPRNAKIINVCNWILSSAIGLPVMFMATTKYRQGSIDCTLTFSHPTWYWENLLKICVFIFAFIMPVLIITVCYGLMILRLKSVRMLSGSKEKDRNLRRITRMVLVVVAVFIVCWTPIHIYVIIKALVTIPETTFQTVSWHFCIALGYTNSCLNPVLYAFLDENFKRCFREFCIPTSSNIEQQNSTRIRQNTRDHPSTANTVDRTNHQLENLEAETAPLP
Target sequence (P41143 whole entry, looked up): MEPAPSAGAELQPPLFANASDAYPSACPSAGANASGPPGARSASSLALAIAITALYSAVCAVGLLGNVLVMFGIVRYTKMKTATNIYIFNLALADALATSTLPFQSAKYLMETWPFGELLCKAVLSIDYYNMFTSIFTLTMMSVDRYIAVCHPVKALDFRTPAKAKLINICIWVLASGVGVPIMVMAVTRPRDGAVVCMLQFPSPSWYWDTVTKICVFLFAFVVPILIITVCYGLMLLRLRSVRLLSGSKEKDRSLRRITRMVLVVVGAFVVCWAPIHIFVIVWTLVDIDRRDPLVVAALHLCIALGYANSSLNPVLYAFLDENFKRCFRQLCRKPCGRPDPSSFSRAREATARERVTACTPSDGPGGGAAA
HTR5A inv ctr – HTR5A inverse agonists in luminescence cell assay, primary screen, counter-screen for OPRM1-OPRD1 heterodimer inverse agonist project, full-deck HTS; 5-hydroxytryptamine receptor 5A (Homo sapiens), P47898; HTR5A cell line, inverse agonism; inhibition, % at 9.3 µM; 340,000 compounds, 0.083% hits; AID 504634, 2011; in the data active means inhibition mostly above about 23%, no sharp cut-off; inactive means mostly below about 18%;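 further: 0% = cells with DMSO and 100% = no-cell wells with DMSO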
HTR5A ag ctr – HTR5A agonists in luminescence cell assay, primary screen, counter-screen for OPRM1-OPRD1 heterodimer agonist project, full-deck HTS | 5-hydroxytryptamine receptor 5A (Homo sapiens), P47898 | cell-based | activation, % at 9.3 µM | 340,000 compounds, 0.61% hits | AID 504692, 2011; in the data active means activation mostly above about 9.5%, no sharp cut-off; inactive means mostly below about 7.6%;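 further: 0% = cells with vehicle only and 100% = reference agonist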
OPRM1-OPRD1 ag – agonists of OPRM1-OPRD1 heterodimerization, primary screen, cell-based, luminescence; Mu-type opioid receptor (Homo sapiens) + Delta-type opioid receptor (Homo sapiens), …; cells; activation, % at 9.3 µM; 340,000 compounds, 0.3% hits; in the data active means activation above about 18%;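 further: 0% = vehicle-treated cells and 100% = reference agonist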
p-CIP stab down – p/CIP-EGFP fusion destabilizers, primary screen, fluorescence, F442A cells; Q05BA5; 16 h; decrease of EGFP signal, % at 10 µM; 290,000 compounds, 0.01% hits; AID 1984, 2009;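 active means EGFP signal decrease of at least 30% at 10 µM or well 3 SD below plate mean, unless failing retest; inactive means the rest, including hits failing retest or dose response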
MOR-DOR inv ag-2 – inverse agonists of MOR-DOR heterodimerization, counter-screen for HTR5A inverse agonist project, cell-based, luminescence | shares compounds with HTR5A inv ctr | U2OS counter-screen cells, complementation luminescence | inhibition, % at 9.3 µM | 190 tested, under 10 active;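 further: 0% = cells with DMSO and 100% = wells without cells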
HTR5A inv conf – HTR5A inverse agonists, retest of hits, confirmation, cell-based, luminescence. shares compounds with HTR5A inv ctr. HTR5A-expressing cells, inverse agonism. inhibition, % at 9.3 µM. 190 tested, under 10 active. AID 504916, 2011;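 further: 0% = cells with DMSO and 100% = no cells with DMSO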
Starred values were filed as active, the others as inactive; i = inactive; nt = no result shown. Unless noted, how the calls were made is not given here.

SMILES | beta cell repl | MOR-DOR inv ag-1 | HTR5A inv ctr | HTR5A ag ctr | OPRM1-OPRD1 ag | p-CIP stab down | MOR-DOR inv ag-2 | HTR5A inv conf
COc1ccc(N2CCN(C(=O)c3c(-c4c(F)cccc4Cl)noc3C)CC2)cc1 | -2 | 20 | 0 | 1 | -4 | -7 | nt | nt
O=C(CN1C(=O)NC2(CCCC2)C1=O)N1CCN(S(=O)(=O)c2cc(Cl)ccc2Cl)CC1 | -5 | 4 | -1 | -2 | -1 | nt | nt | nt
O=[N+]([O-])c1ccc(O)c(N=Cc2sc3ccccc3c2O)c1 | nt | 14 | 46* | -1 | -3 | -1 | -7 | 19
Cc1ccc(CCNC(=O)C2CCN(S(=O)(=O)c3cccc4nsnc34)CC2)cc1 | 2 | -2 | 47* | -13 | 0 | 0 | 0 | 1
COc1cc(/C=C2\SC(=S)N(NC(=O)c3ccccc3OC)C2=O)ccc1O | -4 | 28 | 33* | -9 | -6 | -27 | -14 | 32
C[C@H](CO)N1C[C@H](C)[C@@H](CN(C)CC2CCCCC2)Oc2c(NC(=O)Cc3ccccc3)cccc2C1=O | -5 | -6 | 0 | 0 | 1 | nt | nt | nt
O=C(Cc1ccccc1[N+](=O)[O-])c1ccc2c(c1)OCO2 | nt | 11 | -3 | 1 | -2 | nt | nt | nt
COc1ccc(/C=C/C(=O)NC(=S)NNC(=O)c2c(-c3ccccc3)noc2C)cc1 | -4 | 28 | 49* | -12 | -5 | -8 | -3 | -1
CCOCCCN(C(=O)CCC(=O)Nc1cc(C)on1)C(C(=O)NC(C)(C)C)c1ccccc1Cl (stereo unspecified) | 0 | 8 | -8 | 3 | -1 | 3 | nt | nt
CCOC(=O)C1CCN(C(=O)c2ccco2)CC1 | -1 | 6 | 16 | -5 | -1 | -4 | nt | nt
Cn1nc(OCCOc2ccccc2)ccc1=O | 1 | 12 | 40* | -16 | -2 | -4 | -25 | -1
COC(=O)c1ccccc1-c1c2ccc(=N)cc-2oc2cc(N)ccc12 | -7 | 27 | 35* | -10 | -5 | nt | 13 | 30
CCCCN(CC)c1nc(-c2ccncc2)nc2ccccc12 | -5 | -5 | -13 | 0 | 1 | -10 | nt | nt
CC(C)CC1Nc2ncnc(N3CCN(c4ccccn4)CC3)c2N(Cc2ccc(Cl)cc2)C1=O (stereo unspecified) | -6 | -16 | 40* | 3 | 3 | nt | -27 | 13
CCN(CCn1cccn1)C(=O)c1ccc2nc(Cc3ccc(OC)cc3)oc2c1 | 0 | 18 | 4 | -4 | -4 | -2 | nt | nt
COc1cccc(/C=N/Nc2nc(Nc3ccccc3)nc(-n3nc(C)cc3C)n2)c1O | -4 | -4 | 40* | -18 | 1 | -27 | i | -4
Cn1c(/C=C/c2ccccc2)nc2ccccc2c1=O | -2 | 9 | -14 | 4 | -2 | 3 | nt | nt
CN(C)c1ccc(/C=C/c2ccc3ccccc3[n+]2C)cc1 | 0 | 23 | 29* | -11 | -4 | -49 | -2 | 28
CCOc1ccc(NC(=O)c2ccc3c(c2)C(=O)N(Cc2ccncc2)C3=O)cc1 | -4 | 1 | 7 | 2 | 0 | nt | nt | nt
COc1ccc(CN2C(=O)C(Cc3ccccc3)Nc3ncnc(N4CCN(c5ccccc5)CC4)c32)cc1 (stereo unspecified) | -7 | 41 | 44* | -15 | -9 | nt | 21 | 55*
CCC1(c2ccccc2)NC(=O)N(CC(=O)N2CC(=O)Nc3ccccc32)C1=O (stereo unspecified) | 1 | 12 | -21 | 3 | -3 | nt | nt | nt
O=C1/C(=C\c2ccc(O)c(O)c2)SC(=S)N1Cc1ccccc1 | -7 | 1 | 30* | -8 | 0 | -265 | -9 | 27
COc1cc(/C=C2/SC(=S)N(c3c(C)n(C)n(-c4ccccc4)c3=O)C2=O)ccc1O | -1 | 33 | 28* | -12 | -7 | -50 | -4 | 6
Cc1cccc(NC(=O)CNC(=O)c2cccs2)n1 | 0 | 3 | 31* | -11 | -1 | nt | -454 | 0
CC(=O)OC[C@H]1O[C@@H](Oc2cc(O)cc3oc(-c4ccc(O)cc4)cc(=O)c23)[C@H](O[C@@H]2O[C@@H](C)[C@H](O)[C@@H](O)[C@H]2O)[C@@H](O)[C@@H]1O | -1 | -16 | -14 | 5 | 3 | nt | nt | nt
